From PubChem
Shown are actives, neighbours in structure and some others; about 3.5% of the full set was active somewhere.
NS1 function inh: inhibitors of influenza NS1 protein function; AID 2326; Potency, µM (top dose mostly 46.1 µM); 270,000 tested, 0.4% active; calls by dose curve; also: actives are rising curves; nearly all actives have a fitted effect of over 50% in size
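A cell-based growth assay was used: compounds that relieve NS1-induced slow growth of budding yeast raise OD600. Assay medium was yeast nitrogen base with ammonium sulphate and -URA supplement, pH 6.0, with 2% galactose.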
LmPK inh: inhibitors of Leishmania mexicana pyruvate kinase | Q27686 | purified LmPK, Kinase-Glo ATP luminescence, 1 h | Potency, µM (highest dose often 57.5 µM), hits mostly inhibitors | 290,000 tested, 0.37% active
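Purified LmPK (0.1 nM) with 0.5 mM PEP and 0.1 mM ADP in imidazole buffer pH 7.2 with MgCl2/KCl, 1 h at room temperature. ATP formed was read by luciferase luminescence and normalized to no-enzyme and uninhibited controls.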
FBPA Giardia inh: blocks Giardia fructose-bisphosphate aldolase activity; AID 2451; purified Giardia FBPA; A8B2U2; Potency, µM (titrated, usually from 59.6 µM), most hits filed as inhibitors; 290,000 tested, 0.71% active; also: nearly all actives have a fitted effect of over 55% in size
Target sequence (A8B2U2 whole entry, looked up): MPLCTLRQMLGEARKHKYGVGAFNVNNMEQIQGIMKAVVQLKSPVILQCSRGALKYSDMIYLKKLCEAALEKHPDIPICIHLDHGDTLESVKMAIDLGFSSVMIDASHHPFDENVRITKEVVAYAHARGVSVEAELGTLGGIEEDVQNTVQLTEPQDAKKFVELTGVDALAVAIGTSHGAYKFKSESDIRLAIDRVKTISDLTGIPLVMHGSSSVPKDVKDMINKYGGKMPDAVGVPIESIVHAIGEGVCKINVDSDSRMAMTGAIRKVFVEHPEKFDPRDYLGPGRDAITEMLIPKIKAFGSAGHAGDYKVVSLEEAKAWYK
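40 nM FBPA preincubated 10 min at RT with compound (up to 57.5 uM final), then substrate plus GAPDH/TPI/NAD/arsenate coupling and diaphorase/resazurin added. Fluorescence read after 20 min at RT, 525/598 nm.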
TbPYK inhibitor: inhibitors of Trypanosoma brucei pyruvate kinase | Q57TT1 | TbPYK enzyme, Kinase-Glo Plus ATP luminescence, 45 min | Potency, µM (top dose mostly 76.8 µM), hits mostly inhibitors | 410,000 tested, 0.12% active | AID 624173; also: nearly all actives have a fitted effect of over 50% in size
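Luminescent Kinase-Glo Plus end-point after 45 min room-temperature reaction of T. brucei pyruvate kinase started with 130 uM ADP (final). Buffer TEA 50 mM pH 7.2 with KCl, MgCl2, BSA, Tween-20; titration-based qHTS with fitted concentration-effect curves.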
RE007 growth inh: less growth of the S. pombe RE007 Vpr strain. S. pombe RE007 Vpr strain, BacTiter-Glo ATP luminescence, 24 h. 360,000 tested, 0.21% active. Potency, µM (titrated, usually from 92.2 µM), actives largely listed as inhibitors; active = well fitted falling curve with a large enough effect; inconclusive = small, poorly fitted or top-dose-only effect; inactive = no such curve, though single readings can be large or run the other way; also: nearly all actives have a fitted effect of over 50% in size
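Fission yeast strain RE007, carrying one chromosomally integrated HIV-1 vpr copy, was seeded at OD 0.01 in PMG+AL medium with 23 nL pinned compound. After 24 h at 30 °C and 99% humidity, viability was read by BacTiter-Glo luminescence.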
Sm TGR block: blocks Schistosoma mansoni thioredoxin glutathione reductase | Q962Y6 | purified TGR, DTNB reduction, TNB absorbance 405 nm | Potency, µM (top dose mostly 114 µM), hits mostly inhibitors | 360,000 tested, 3% active; also: nearly all actives have a fitted effect of over 60% in size
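TGR 20 nM + NADPH 100 uM (dispensed conc.), cpd preinc 15 min RT; start with NADPH (500 uM addition) then DTNB (15 mM addition). Kinetic TNB absorbance, 405 nm filter. Four-parameter Hill fit across titration.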
NS1 inh valid: influenza NS1 function inhibition validation; shares compounds with NS1 function inh; AID 492980; influenza NS1 function cell assay, 15-point titration; 1,400 tested, under 10 active; activity change, negative = inhibition, % at 32.9 µM; calls by dose curve
PR8 titer: reduces influenza A/PR/8/34 replication in MDCK cells; shares compounds with NS1 function inh; MDCK infected influenza A/PR/8/34, virus titer TCID50; active compounds read low; virus titer (log TCID50), log10 TCID50 at 5 µM; 95 tested, 30% active; call rule not given here
Hits are given with their value; 0 = inactive; ? = inconclusive; - = not tested or not shown. Unless noted, calls follow the shape of the dose curve; as a rule, active = well fitted curve in the direction sought with a large enough effect; inconclusive = small, poorly fitted or top-dose-only effect, or another doubt; inactive = no such curve, though single readings can be large; an effect the other way counts as inactive or inconclusive.

SMILES	NS1 function inh	LmPK inh	FBPA Giardia inh	TbPYK inhibitor	RE007 growth inh	Sm TGR block	NS1 inh valid	others
O=C1C2ON(c3ccccc3)C(c3ccncc3)C2C(=O)N1c1ccc(N2CCOCC2)cc1 (stereo not drawn)	0	0	0	0	0	0	-
COc1ccc(-c2oc3ncn4nc(-c5ccccc5Br)nc4c3c2-c2ccc(OC)cc2)cc1	-	-	-	0	-	0	-
CCOc1ccc(-c2cn(-c3ccccc3OC)c(=S)[nH]2)cc1	?	0	0	0	0	0	0
COc1ccc(S(=O)(=O)Nc2cc(C(=O)NC3CCCCCC3)ccc2N2CCOCC2)cc1	10µM	0	0	0	0	0	0
Cc1ccc(Cl)cc1N1CCN(c2nc3ccccc3c3nc(-c4cccnc4)nn23)CC1	-	-	-	0	-	0	-
Cc1ccc(NC(=S)NC2CCSc3ccccc32)cc1 (stereo not drawn)	1.41µM	0	0	0	0	0	0
COc1cc(C(=O)NC(=S)Nc2ccc(N3CCCC3)cc2)cc(OC)c1OC	12.6µM	0	0	0	0	0	0
CCC(CC)c1nnc(NC(=O)c2cccc(S(=O)(=O)N3CCc4ccccc43)c2)s1	8.91µM	0	-	0	0	0	0
CCCNC(=O)CCc1c(C)nc2nc(CNC(=O)c3ccccc3)nn2c1C	-	-	-	0	-	0	-
COCc1cc(CN2CCCC2)c(O)c2ncccc12	0.708µM	0	?	0	0	?	?
Cc1oc2ccc(O)c(CN(C)Cc3ccccc3)c2c1C(=O)Nc1cccc(Cl)c1C	-	-	-	0	-	0	-
O=C(/C=C/c1ccco1)NC(=S)Nc1cccc([N+](=O)[O-])c1	22.4µM	0	0	0	0	44.7µM	0
COc1cc(C(=O)ON=C2C3CC4CC(C3)CC2C4)cc(OC)c1OC	0	0	0	0	0	0	-
COc1ccc(-n2c(N)c(C(=O)NCc3ccco3)sc2=S)cc1	?	0	0	0	0	0	-
COc1cc(C2CC(=O)N3CN(Cc4ccco4)CSC3=C2C#N)ccc1OCc1ccccc1 (stereo not drawn)	0	0	?	?	0	0	-
COC(=O)c1cc(NC(=O)c2cc(C(C)(C)C)nn2Cc2ccc(F)cc2)ccc1N1CCOCC1	?	0	0	0	0	0	0
CN(C)C(CNC(=O)c1cc(Br)ccc1Cl)c1ccco1 (stereo not drawn)	2µM	0	0	0	0	0	0
O=C(/C=C/c1ccco1)N1CCN(S(=O)(=O)c2cccc([N+](=O)[O-])c2)CC1	-	-	-	0	0	-	-
Cc1ccc(C(=O)N2CCN(C3c4cccc5cccc(c45)C3NS(=O)(=O)c3ccccc3)CC2)cc1 (stereo not drawn)	11µM	0	-	0	0	0	0
COc1ccc(C(=O)Nc2ccc(CN3CCOCC3)cc2)cc1Br	0	0	0	0	0	?	-
CCOc1cc2[nH]c(=O)n(CC3CCC(C(=O)NCCCOC)CC3)c(=O)c2cc1OCC (stereo not drawn)	8.91µM	0	0	0	0	0	0
CCOc1ccccc1CNC(=O)CCCC(=O)n1nc(C)c2ccccc21	?	0	0	0	0	0	?
Cc1ccc(NC(=S)Nc2ccc3[nH]c(=O)[nH]c3c2)cc1C	0	0	0	0	0	0	-
Cc1ccc(-c2ccc(CCC(=O)O)n2CC(=O)O)cc1	11.2µM	0	0	0	0	17.8µM	0
Cc1cc(N2CCOCC2)nc2ccc(NC(=O)CCC(=O)N3CCC(C)CC3)cc12	5.62µM	0	?	0	0	0	?
SMILES	NS1 function inh	LmPK inh	FBPA Giardia inh	TbPYK inhibitor	RE007 growth inh	Sm TGR block	NS1 inh valid	others
CCOC(=O)N1CCN(S(=O)(=O)N2CCCC(C(=O)NCCCN3CC(C)CC(C)C3)C2)CC1 (stereo not drawn)	?	0	0	0	0	0	0	PR8 titer=6
CC(C)(C)c1nnc(N/N=C/c2ccccc2)n(N)c1=O	?	0	0	0	-	0	?
CCCc1ccc(OCC(=O)Nc2sc3c(c2C(=O)OC)CCCCC3)cc1	-	-	-	0	-	0	-
Cc1cc(C)nc(OC(C(=O)O)C(OCC(C)C)(c2ccccc2)c2ccccc2)n1 (stereo not drawn)	6.3µM	0	0	0	0	0	0
CN1OC2C(=O)N(c3ccccc3)C(=O)C2C1c1ccc(F)cc1 (stereo not drawn)	?	0	0	0	0	0	0
Cc1ccc(NC(=O)NNC(=O)Cn2nc(-c3ccccc3)c(-c3ccccc3)c(C#N)c2=O)cc1	?	0	0	0	0	0	0
Cc1cccc(NC(=O)CSc2nnc([C@@H](N)Cc3c[nH]c4ccccc34)o2)c1C	11.2µM	0	0	0	0	0	0
OC1OC[C@H](O)[C@@H](O)[C@@H]1O (stereo partly drawn)	-	-	0	-	-	-	-
CCN(C(=O)C1CCN(c2ncnc3c2nc2n3CCCCC2)CC1)c1cccc(Cl)c1	-	-	-	0	-	0	-
CCOc1ccc(-c2cc3c(=O)n(Cc4nc(-c5ccc(OCC)c(OC)c5)oc4C)ccn3n2)cc1Cl	-	-	-	0	-	0	-
COC(=O)c1ccc2c(c1)C(=O)/C(=C/c1ccc(C)cc1)O2	10µM	0	0	0	0	0	0
